Experimental data published in PubChem BioAssay (NCATS).
Inconclusive results are not listed. The source made the active and inactive calls. Calls come from the whole dose curve; as a rule, active = well fitted cell-killing curve with a large enough effect; inconclusive = small, poorly fitted or top-dose-only effect, or effect the other way; inactive = no such curve, though single readings can be large or run the other way.

Assay: Quantitative High-Throughput drug screen in 47 multiple myeloma cell lines against the NCATS MIPE library collection: SKMM1_PLB cell viability assay (AID 1919863); note: nearly all actives have a fitted effect of over 35% in size; for viability: series mostly up to about 46 µM
Conditions: SKMM1 myeloma viability, CellTiter-Glo ATP, 48 h; viability: hits give low values
Text: PI: Beverly A. Mock Ph.D.
Laboratory of Cancer Biology and Genetics,
Center for Cancer Research, National Cancer Institute,
National Institute of Health, Bethesda, Maryland
Drug resistance and disease progression are common in multiple myeloma (MM) patients, underscoring the need for new therapeutic combinations. […] We hypothesized that effective combinations would reduce MYC expression and enhance p16 activity. […] These preclinical data identify potentially useful drug combinations for evaluation in drug-resistant MM and reveal potential mechanisms of combined drug sensitivity.
Described herein is the primary MIPE qHTS used to cherrypick compounds. Validated compounds were then further tested for potential synergistic activiy.
[1] Peat TJ, Gaikwad SM, Dubois W, Gyabaah-Kessie N, Zhang S, Gorjifard S, Phyo Z, Andres M, Hughitt VK, Simpson RM, Miller MA, Girvin AT, Taylor A, Williams D, D'Antonio N, Zhang Y, Rajagopalan A, Flietner E, Wilson K, Zhang X, Shinn P, Klumpp-Thomas C, McKnight C, Itkin Z, Chen L, Kazandijian D, Zhang J, Michalowski AM, Simmons JK, Keats J, Thomas CJ, Mock BA. Drug combinations identified by high-throughput screening promote cell cycle transition and upregulate Smad pathways in myeloma. Cancer Lett. 2023 Aug 1;568:216284. doi: 10.1016/j.canlet.2023.216284. Epub 2023 Jun 24. PMID: 37356470; PMCID: PMC10408729.
SEQUENCE No. (e.g., 1, 2, 3, etc.); […] (e.g., Cells, Incubation, Reagent, etc.); VALUE and DESCRIPTION.
1; Cells; 5 uL; white, solid bottom 1536-well Greiner assay plate.
2; Compounds; 23 nL; Kalypsis pin tool (Wako USA) equipped with a 1536-well pin head to transfer to the assay plates.
3; Incubation; 48 hours; 37C incubation.
4; Reagent;5uL; CellTiter Glo (Promega).
5; Detector; 425V; Luminescence; Viewlux PerkinElmer.
NOTES (numbers refer to Sequence numbers above)
1. The cell-based screening methods employed in this study were like those previously published. Briefly, the corresponding myeloma cell lines were screened in 1,536-well plates with 500 cells, 5-uL per well for inhibition of cell viability (assessed by measuring ATP levels with CellTiterGlo).
2. NCATS MIPE 4.0 library of approved and investigational drugs were added using the Kalypsis pin tool. Wells treated with DMSO only for 100% viability and media only for 0% viability were used as controls.
3. The assay plates were covered and incubated for 48 hours in a 37C, 5% CO2 incubator with controlled humidity.
4. After 48 hours, CellTilter-GloTM luminescent substrate mix (Promega) reagent was added to the assay plate and plates we incubated for 5 min at room temperature.
5. Signal was measured as median relative luminescence units on a ViewLux (PerkinElmer) multiplate reader.
[1] Heske CM, Davis MI, Baumgart JT, Wilson K, Gormally MV, Chen L, Zhang X, Ceribelli M, Duveau DY, Guha R, Ferrer M, Arnaldez FI, Ji J, Tran HL, Zhang Y, Mendoza A, Helman LJ, Thomas CJ. Matrix Screen Identifies Synergistic Combination of PARP Inhibitors and Nicotinamide Phosphoribosyltransferase (NAMPT) Inhibitors in Ewing Sarcoma. Clin Cancer Res. 2017 Dec 1;23(23):7301-7311. doi: 10.1158/1078-0432.CCR-17-1121. Epub 2017 Sep 12. PMID: 28899971; PMCID: PMC6636827.
Potency is the fitted concentration of half-maximal effect.

Row | Structure (SMILES) | Potency | viability
1 | COc1ccc(C(=O)CC2(O)C(=O)Nc3c(Cl)ccc(Cl)c32)cc1 (stereo not given) | 1.18 µM (active) | –
2 | O=C(Nc1cn[nH]c1-c1nc2ccc(CN3CCOCC3)cc2[nH]1)NC1CC1 | 10.5 µM (active) | –
3 | Cc1c(C)n(Cc2ccc(-c3ccccc3C(=O)O)cc2)c2ccc(C(=O)N[C@@H](C)c3ccc([N+](=O)[O-])cc3)cc12 | – | 123% (inactive)
4 | Cc1ccc(-c2ncn(-c3ccc(Nc4nccc(-c5cccc(N6CCOCC6)c5)n4)cc3)n2)cn1 | 0.235 µM (active) | –
5 | CN1c2cc(O)c(N=NC(N)=O)cc2CC1S(=O)(=O)O (stereo not given) | – | 97.7% (inactive)
6 | CC(=O)OCC(=O)[C@@]1(O)[C@H](C)C[C@H]2[C@@H]3C=C(C)C4=Cc5c(cnn5-c5ccccc5)C[C@]4(C)[C@@H]3[C@@H](O)C[C@@]21C | 18.7 µM (active) | –
7 | CC1COC2(CCN(c3nc(=O)c4cc(C(F)(F)F)cc([N+](=O)[O-])c4s3)CC2)O1 (stereo not given) | – | 134% (inactive)
8 | O=C(CCCCCCC(=O)Nc1ccc([C@H]2O[C@@H](CSc3nc(-c4ccccc4)c(-c4ccccc4)o3)C[C@@H](c3ccc(CO)cc3)O2)cc1)NO | 23.5 µM (active) | –
9 | C=CC(=O)Nc1cc2c(Nc3ccc(F)c(Cl)c3)ncnc2cc1OCCCN1CCOCC1 | 16.6 µM (active) | –
10 | CC=CC1=C(C(=O)O)N2C(=O)[C@H](NC(=O)[C@H](N)c3ccc(O)cc3)[C@@H]2SC1 | – | 117% (inactive)
11 | CCCCCCCCCC(=O)N[C@@H](Cc1c[nH]c2ccccc12)C(=O)N[C@H](CC(N)=O)C(=O)N[C@@H](CC(=O)O)C(=O)N[C@@H]1C(=O)NCC(=O)N[C@@H](CCCN)C(=O)N[C@@H](CC(=O)O)C(=O)N[C@H](C)C(=O)N[C@@H](CC(=O)O)C(=O)NCC(=O)N[C@H](CO)C(=O)N[C@@H]([C@@H](C)CC(=O)O)C(=O)N[C@@H](CC(=O)c2ccccc2N)C(=O)O[C@@H]1C | – | 145% (inactive)
12 | Nc1ccn([C@@H]2O[C@H](CO)[C@H](O)C2(F)F)c(=O)n1 | 0.0264 µM (active) | –
13 | CC(C)(O)c1cc2nc(-c3cnc(N)nc3)nc(N3CCOCC3)c2s1 | 0.235 µM (active) | –
14 | COc1ccc(F)c(F)c1C(=O)c1cnc(NC2CCN(S(C)(=O)=O)CC2)nc1N | 2.96 µM (active) | –
15 | CCNC(=O)Nc1ccc2ncc(Nc3ccc(C)cc3)nc2n1 | – | 139% (inactive)
16 | CC(C)c1nn(-c2c(Cl)cccc2Cl)c2nc(Cc3ccc(OCCO)cc3)[nH]c(=O)c12 | 0.332 µM (active) | –
17 | COc1cccc2c(NCc3ccccc3)nc(-n3c(N)nc4ccccc43)nc12 | 7.43 µM (active) | –
18 | O=C(Nc1cc(C(F)(F)F)cc(C(F)(F)F)c1)c1cc(Cl)ccc1O | 0.833 µM (active) | –
19 | Cc1cc(Nc2cc(N3CCN(C)CC3)nc(Sc3ccc(NC(=O)C4CC4)cc3)n2)n[nH]1 | 16.6 µM (active) | –
20 | C1Cc2[nH]nc(-c3nn[nH]n3)c2C1 | – | 115% (inactive)

Row | Structure (SMILES) | Potency | viability
21 | OCc1ccc(-c2ccc(-c3ccc(CO)s3)o2)s1 | 20.9 µM (active) | –
22 | C=CC(=O)Nc1cc2c(Nc3ccc(F)c(Cl)c3)ncnc2cc1C#CC(C)(C)N1CCN(C)CC1 | 13.2 µM (active) | –
23 | CC(C)[C@H](C(=O)Nc1ccc(C(=O)NO)cc1)c1ccccc1 | 1.18 µM (active) | –
24 | CC[C@@H]1C(=O)N(C)c2cnc(Nc3ccc(C(=O)NC4CCC(N5CCN(CC6CC6)CC5)CC4)cc3OC)nc2N1C(C)C (stereo not given in full) | 2.35 µM (active) | –
25 | COc1ccc(-c2cc3c(C)nc(N)nc3n(C3CCC(OCCO)CC3)c2=O)cn1 (stereo not given) | 0.0132 µM (active) | –
26 | Nc1cc(C(F)(F)F)c(-c2cc(N3CCOCC3)nc(N3CCOCC3)n2)cn1 | 0.662 µM (active) | –
27 | CNC(=O)CN1CCC(Oc2cc3c(Nc4cccc(Cl)c4F)ncnc3cc2OC)CC1 | 0.0264 µM (active) | –
28 | CNC(=O)c1nn(C)c2c1C(C)(C)Cc1cnc(Nc3ccc(N4CCN(C)CC4)cc3)nc1-2 | 9.35 µM (active) | –
29 | NC1(Cc2ccc(Cl)cc2)CCN(c2ncnc3[nH]ccc23)CC1 | 18.7 µM (active) | –
30 | C1=CCOCc2cc(ccc2OCCN2CCCC2)Nc2nccc(n2)-c2cccc(c2)OCC1 | 9.35 µM (active) | –
31 | CN1CCC(CNc2ccc3ncc(-c4cccc(OC(F)(F)F)c4)n3n2)CC1 | 23.5 µM (active) | –
32 | Nc1nccc(Oc2ccc(NC(=O)c3c[nH]cc(-c4ccc(F)cc4)c3=O)cc2F)c1Cl | 23.5 µM (active) | –
33 | NC(=O)Nc1cc(-c2cccc(F)c2)sc1C(=O)N[C@H]1CCCNC1 | 7.43 µM (active) | –
34 | Cc1ccc2nc(NC(=O)CSc3nc4c(c(=O)n3-c3ccccc3)SCC4)sc2c1 | 11.8 µM (active) | –
35 | CN(C)CCCN=c1c2ccccc2n(C)c2[nH]c(=O)n(C)c(=O)c12 | 14.8 µM (active) | –
36 | C[C@H]1C[C@@H]2[C@@H]([C@@H](O)C[C@@]3(C)[C@H]2CC[C@]3(O)C(=O)CO)[C@@]2(C)C=CC(=O)C=C12 | – | 112% (inactive)
37 | CCOC(=O)C1=C(C)NC2=C(C(=O)CC(C)(C)C2)C1c1ccc(-c2ccccc2)cc1 (stereo not given) | 23.5 µM (active) | –
38 | Cc1ccc(C(=O)Nc2cccc(C(F)(F)F)c2)cc1-c1ccc2nc(NCCN3CCOCC3)ncc2c1 | 16.6 µM (active) | –
39 | NC(=O)c1c(OCc2c(F)cc(Br)cc2F)nsc1NC(=O)NCCCCN1CCCC1 | 29.6 µM (active) | –
40 | Cc1ccc(NC(=O)C2(c3ccc4c(c3)OC(F)(F)O4)CC2)nc1-c1cccc(C(=O)O)c1 | 0.0743 µM (active) | –
